Test results as given in PubChem BioAssay (NCI).
The panel holds about 83,000 compounds, 20% with a hit somewhere; the sample as a whole holds those more often.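 For each line, cells grew in 96-well plates with the test compound present at a single concentration for 48 hours.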 Activity calls are given as the source filed them. Rule for the calls: active = growth percent below 10; inactive = the rest.

Test system: HL-60(TB) leukemia
Test: NCI-60 one-dose screen, 48 h (100 = growth as untreated, 0 = no growth, -100 = all killed)
Settings: 10 µM unless noted

| Structure (SMILES) | growth |
| --- | --- |
| O=C(CCN1C(=O)/C(=C/c2ccccc2F)SC1=S)N1CCOCC1 | 82.7% (inactive) |
| Cn1cc(-c2cc(N)n3nc(-c4cn(C)c5ccc(F)cc45)cc3n2)c2cc(F)ccc21 | -32.4% (active) |
| C#Cc1nc(/C=C/C(=O)NO)cs1 | -58.7% (active) |
| O=C1[C@@H]2Cc3c([nH]c4ccccc34)[C@H](c3c(Cl)cccc3Cl)N2C(=O)CN1C1CCN(CC2CCCCC2)CC1 | -25.1% (active) |
| C/C(=C(\c1ccc(O)cc1)c1ccc(OCCN2CCCCCC2)cc1)c1ccc(Cl)cc1 | -49.2% (active) |
| O=c1[nH]c(Sc2sc3ccc(Cl)cc3c2CBr)nc(=S)[nH]1 | 21.7% (inactive) |
| COc1ccc(/C=C(\C#N)C(=O)N2c3ccccc3Sc3ccc(SC)cc32)cc1F | 93.5% (inactive) |
| Cn1c(SCC(=O)c2ccc(Br)cc2)nc2ccccc2c1=O | 92.1% (inactive) |
| COc1cc(/C=C2\C(=O)Nc3ccccc32)ccc1OCc1ccc(Cl)cc1 | 113% (inactive) |
| O=C(Nc1cc(C(F)(F)F)cc(C(F)(F)F)c1)Nc1ccc2oc(=O)ccc2c1 | -24.3% (active) |
| N/C(=N\C(N)=N\c1nc2ccccc2s1)c1cccc(F)c1 | 83% [5 µM] (inactive) |
| Nc1nc(Nc2ccccc2SSc2ccccc2Nc2nc(N)nc(-c3cccc(Br)c3)n2)nc(-c2cccc(Br)c2)n1 | 83% (inactive) |
| OC1CCN(CCCOc2c3ccccc3nc3c2oc2ccccc23)CC1 | 6.8% (active) |
| CCOc1ccc([C@H]2C(C(=O)c3ccc(Cl)cc3)C3(N[C@@H]2c2ccccc2)C(=O)Nc2ccc(Br)cc23)cc1 (some centres not stated) | 15.2% (inactive) |
| Cc1ccc(-c2cc(-c3cccc4ccccc34)n3c(n2)nc2ccccc23)cc1 | 7.27% (active) |
| Cc1occc1-c1nc2s/c(=C\c3cn(-c4ccccc4)nc3-c3ccccc3)c(=O)n2n1 | 102% (inactive) |
| CNC(=O)c1cc(-c2ccc(NC(=S)Nc3cccc(C(F)(F)F)c3)cc2)nc2cccnc12 | 109% (inactive) |
| CCc1ccc(NC(=O)N[C@@H](Cc2cccc(F)c2)C(=O)N[C@@H]2C(=O)N3CCC[C@H]3C(=O)N3CCCC[C@H]3C(=O)N[C@@H](CO)C(=O)N3C[C@H](C)C[C@H]3C(=O)O[C@H]2C)c(F)c1 | 13.3% (inactive) |
| O=C(CCCCCCNC(=O)C(O)(O)C(F)(F)F)Nc1ccc(-c2ccccc2)cc1 | 13.1% (inactive) |
| COc1ccc2c(c1)c(-c1cc(N)n3nc(-c4cn(C)c5ccc(OC)cc45)cc3n1)cn2C | 5.19% (active) |
| CC(O)c1cccc(/C(N)=N/C(N)=N/c2nc3ccccc3s2)c1 (configuration not stated) | 84.5% (inactive) |
| COc1ccccc1NC1=C(Cl)C(=O)c2nc(C)ccc2C1=O | -48% (active) |
| Cc1ccc2c(c1)C(=O)/C(=C/c1cccc(F)c1)S2 | 98.9% (inactive) |
| Cc1ccc(/C=C/c2nn3c(-c4ccco4)nnc3s2)cc1C | 91.4% (inactive) |
| O=C(Cn1cc(-c2ccccc2)nn1)Nc1nc(-c2ccc(Cl)cc2)cs1 | 89.7% (inactive) |
| NS(=O)(=O)c1ccc(Nc2nc(Nc3ccccc3)nc3nnc(SCC(=O)NC4CCCCC4)n23)cc1 | 106% (inactive) |
| N#Cc1c(-c2ccc(F)cc2)cc(-c2c[nH]c3ccccc23)nc1-c1c[nH]c2ccccc12 | 98.9% (inactive) |
